An excerpt weighted towards active compounds, which were near 3% of everything screened.
PAFAH1B2 inh – blocks human PAF acetylhydrolase 1b catalytic subunit 2; recombinant PAFAH1B2, FP-rhodamine activity probe, fluorescence polarization; P68402; 1.2% of 340,000 active; inhibition, % at 3.39 µM;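 active = inhibition above the mean of all tested compounds plus 3 SD, cut at about 24% in these data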;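 note: 0% = enzyme with DMSO and 100% = wells lacking PAFAH1B2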
PAFAH2 FP inh – PAFAH2 (human) inhibition. Q99487. recombinant PAFAH2, FP-rhodamine activity probe, fluorescence polarization. inhibition, % at 3.39 µM. 0.99% of 340,000 active. AID 492956;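 active = inhibition above the mean over all tested compounds plus 3 SD, cut at about 30% in these data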;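 note: inhibitors block probe labeling of enzyme so polarization drops; 0% = enzyme with DMSO and 100% = wells lacking PAFAH2 protein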
PAFAH1B3 inh – blocks human PAF acetylhydrolase 1B catalytic subunit 3 | recombinant PAFAH1B3, FP-rhodamine probe, fluorescence polarization | AID 492972 | Q15102 | inhibition, % at 3.39 µM | 0.28% of 340,000 active;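 active = inhibition above the screen-wide average of all tested compounds plus 3 SD, cut at about 25% in these data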;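 note: 0% = enzyme with DMSO only and 100% = wells lacking PAFAH1B3 protein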
ATG4B inh – blocks human ATG4B protease cleavage of LC3 substrate. 0.51% of 340,000 active. inhibition, % at 8.33 µM. Q9Y4P1. ATG4B cleavage of LC3-PLA2, NBD-HPC fluorescence, 1 h; in the data active = inhibition above about 40%
Target sequence (Q9Y4P1 whole entry, looked up): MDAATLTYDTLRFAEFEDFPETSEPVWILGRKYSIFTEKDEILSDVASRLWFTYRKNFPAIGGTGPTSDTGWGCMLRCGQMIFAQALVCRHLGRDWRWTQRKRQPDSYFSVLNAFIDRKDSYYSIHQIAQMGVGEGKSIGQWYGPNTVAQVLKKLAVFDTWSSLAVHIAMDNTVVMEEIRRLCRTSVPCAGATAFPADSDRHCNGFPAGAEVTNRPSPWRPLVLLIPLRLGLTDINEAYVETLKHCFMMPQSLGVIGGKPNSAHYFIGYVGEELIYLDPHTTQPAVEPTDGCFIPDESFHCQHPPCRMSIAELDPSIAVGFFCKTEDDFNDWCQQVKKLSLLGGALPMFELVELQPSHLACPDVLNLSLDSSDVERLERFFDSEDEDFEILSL
pPAFAH inh – pPAFAH (human) enzyme inhibition; Q13093; recombinant pPAFAH, FP-rhodamine probe fluorescence polarization; inhibition, % at 3.39 µM; 1.5% of 330,000 active; AID 463082;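 active = inhibition above the mean inhibition across the screen plus 3 SD, cut at about 25% in these data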;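 note: inhibitors block binding of the rhodamine activity-based probe so polarization drops; 0% = enzyme with DMSO and 100% = wells lacking pPAFAH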
DAGLB inh – diacylglycerol lipase beta (human) inhibition. Q8NCG7. HEK293T DAGLB membrane lysate, EnzChek fluorogenic substrate. inhibition, % at 5.17 µM. 0.059% of 340,000 active; in the data active = inhibition above about 34%;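 note: 0% = enzyme with vehicle and 100% = wells lacking enzyme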
PAFAH2 confirm – PAFAH2 (human) inhibition, confirmed; shares compounds with PAFAH2 FP inh; recombinant PAFAH2, FP-rhodamine activity probe, fluorescence polarization; inhibition, % at 3.39 µM; 65% of 2,300 active; AID 493030;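 active = mean inhibition over three repeats above a set limit taken from the earlier primary screen, cut at about 30% in these data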;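 note: inhibitor blocks binding of rhodamine activity probe so polarization falls; 0% = enzyme with DMSO and 100% = wells lacking PAFAH2 protein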
* hit, by the source's call; · = no result shown.

SMILES	PAFAH1B2 inh	PAFAH2 FP inh	PAFAH1B3 inh	ATG4B inh	pPAFAH inh	DAGLB inh	PAFAH2 confirm
CC(C)(C)NC(=O)COC(=O)c1ccccc1C(=O)c1ccccc1	4	69*	11	2	3	-3	56*
CC(/C=C1\N=C(SCc2ccccc2Cl)SC1=O)=C\c1ccccc1	-1	46*	5	-3	9	-1	45*
CCn1cc(C(=O)OCC(=O)Nc2c(C)cccc2C)c(=O)c2ccc(C)nc21	4	15	2	-7	-4	1	·
O=C(N/N=C/c1cccnc1)c1cc2c(ccc3ccccc32)o1	-2	-7	4	-15	0	-5	·
COc1ccc(C(=S)N2CCN(c3ccccc3Cl)CC2)cc1OC	6	3	2	7	7	-4	·
O=C(O)CCC(=O)N1CCN(c2nc(-c3ccccc3)c3cc(Br)ccc3n2)CC1	2	-5	0	4	14	2	·
CCOC(=O)C1(Cc2ccccc2)CCN(C2Cc3ccccc3C2)CC1	0	33*	5	18	7	-4	8
Cc1ccc(C(=O)OCC(=O)NC2CCCCC2)o1	4	68*	5	6	8	2	46*
Cc1c(NS(=O)(=O)c2cccc(C(=O)N3CCC(C)CC3)c2)c(=O)n(-c2ccccc2)n1C	6	5	7	-8	-2	0	·
C=CCSC1=N/C(=C\c2cc(OC)c3c(c2)OCO3)C(=O)S1	-1	42*	7	-16	4	-5	43*
O=c1oc(-c2ccc(Br)o2)nc2ccccc12	3	60*	10	19	-6	-6	65*
O=C(O)c1cc(N/N=C/C=C/c2ccccc2)ccc1Cl	2	-1	8	-4	13	5	·
COc1ccccc1/C=C/C(=O)OCC(=O)Nc1c(F)cccc1F	-2	53*	3	-4	12	-5	63*
O=C(CCCn1c(SCC(=O)c2ccc(O)c(O)c2)nc2ccccc2c1=O)NCC1CCCO1 (stereo not drawn)	13	35*	4	6	34*	3	11
Cc1ccc(NC(=O)NNC(=O)c2cc3ccccc3cc2O)cc1C	7	-13	22	-5	22	6	·
COCCN=C1Sc2nc3cc(C)c(C)cc3cc2CN1Cc1cccs1	-1	-3	-7	2	2	-4	·
COc1ccc(N2CC(O)=C(c3nc(-c4ccc(F)cc4)cs3)C2=N)cc1OC	1	41*	10	-34	22	2	42*
COc1ccccc1NS(=O)(=O)c1ccc(C(=O)Nc2ncccc2O)cc1	6	55*	3	-59	3	0	46*
CC(C)(C)c1ccc(C(=O)Nc2cccc3ncccc23)cc1	3	0	0	-6	1	-4	·
O=C(COC(=O)C1C2CC3OC(=O)C1C3C2)Nc1ccc(Cl)cc1 (stereo not drawn)	0	84*	2	-19	8	-1	74*
COc1ccc(/C=C2\SC(=O)N(CC(=O)Nc3ccccc3O)C2=O)cc1OC	2	-8	1	-9	·	-2	·
O=C(COC(=O)c1cc2c(s1)CCCC2)Nc1ccc(Cl)cn1	-3	30*	2	-15	0	-5	33*
O=C(CSc1ccc(Cl)cc1)Nc1ccc(C2SCCS2)cc1	16	5	6	-3	6	-3	·
CCC(CO)Oc1cc(NC(=O)Cc2ccccc2F)c2ncn(C(C)C)c2c1 (stereo not drawn)	6	40*	9	-9	19	2	20
N/C(Cc1ccc([N+](=O)[O-])cc1)=N\OC(=O)c1ccco1	7	39*	1	-12	1	-1	37*
SMILES	PAFAH1B2 inh	PAFAH2 FP inh	PAFAH1B3 inh	ATG4B inh	pPAFAH inh	DAGLB inh	PAFAH2 confirm
Cc1cccc(C(=O)OCC(=O)N2CCCC2=O)c1O	1	38*	4	-5	-3	-2	22
COC1=CC(=O)C=C(OC)C1=O	0	4	8	0	·	2	·
COc1ccc(C(=O)NC2CC2)cc1OC1CCN(C(C)CSC)CC1 (stereo not drawn)	2	5	6	28	6	0	·
Cc1c(C(=O)N2CCCCCC2)c(S(=O)(=O)Nc2cccc(F)c2)c(C)n1C	5	15	5	-11	0	-2	·
Cc1cc(NC(=O)CN2C(=O)NC(CC(C)C)C2=O)ccc1Br (stereo not drawn)	4	3	12	0	-4	-3	·
CC(=O)Nc1ccc(S(=O)(=O)N2CCN(Cc3cccs3)CC2)cc1	6	4	4	-5	4	-4	·

From PubChem
